# Screening results: PubChem, National Center for Advancing Translational Sciences (NCATS)
# KB-3-1 cytotox: kills parental KB-3-1 adenocarcinoma cells. Potency, µM (titrated, usually from 46.1 µM), actives largely listed as cytotoxic. KB-3-1 viability, CellTiter-Glo ATP luminescence, 72 h. 400,000 compounds, 1.4% hits; also: nearly all actives have a fitted effect of over 60% in size
#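 Viability of parental KB-3-1 cells, measured by CellTiter-Glo luminescence, followed a 72 h incubation at 37 °C with pinned compounds in phenol-red-free DMEM containing 10% FBS.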
# MCF10A rerep: DNA re-replication induction in MCF 10a cells; MCF 10A DNA re-replication, Hoechst nuclear intensity, 48 h; Potency, µM (doses to about 46.1 µM), hits mostly activators; 350,000 compounds, 2.9% hits; also: nearly all actives have a fitted effect of over 50% in size
# SW480 rerep: induces DNA re-replication in SW480 colon adenocarcinoma cells; SW480 DNA re-replication, Hoechst DNA content imaging, 48 h; Potency, µM (highest dose often 46.1 µM), usual class: activators; 340,000 compounds, 1.8% hits; AID 624297; also: nearly all actives have a fitted effect of over 55% in size
#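 SW480 cells exposed to compounds for 48 hr at 37 C, 5% CO2, then Hoechst-stained 40 min. Nuclear DNA content imaged by fluorescence scanning (405 nm excitation, 500-530 nm emission); re-replication scored as increased high-intensity nuclei.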
# ELG1 DNA repair: ELG1-dependent DNA repair inhibition | HEK293T ELG1-luciferase reporter, luminescence, 16 h; DNA damage induced by 5-fluorouridine | 330,000 compounds, 2.3% hits | Potency, µM (titrated, usually from 46.1 µM), hits mostly inhibitors; also: nearly all actives have a fitted effect of over 55% in size
#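 In this reporter screen, reduction of luminescence relative to DMSO vehicle indicated activity. Compounds and 5-fluorouridine were added together to 2,000 cells per well, incubated for 16 hr at 37 °C, then developed with ONE-Glo.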
# KB-V1 MDR tox: KB-V1 MDR subline cytotoxicity. KB-V1 MDR cells viability, CellTiter-Glo, 72 h. Potency, µM (doses to about 46.1 µM), hits mostly cytotoxic. 400,000 compounds, 3.4% hits; also: nearly all actives have a fitted effect of over 60% in size
#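 KB-V1 MDR subline cells in DMEM (phenol-red free, 10% FBS) exposed to compounds in qHTS concentration series for 72 h at 37 degrees C. Viability read by CellTiter-Glo luminescence; concentration-effect curves fitted after normalization and correction.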
# A number is an active result; – = inactive; ? = inconclusive; · = no result shown; [ ] = remark or other dose. In the library only some 8.2% were active in any assay of this set; here they are far more common. Calls follow the shape of the dose curve; as a rule, active = well fitted curve in the direction sought with a large enough effect; inconclusive = small, poorly fitted or top-dose-only effect, or another doubt; inactive = no such curve, though single readings can be large; an effect the other way counts as inactive or inconclusive.
SMILES,KB-3-1 cytotox,MCF10A rerep,SW480 rerep,ELG1 DNA repair,KB-V1 MDR tox
CN1/C(=C\C(=S)NC(=O)c2cccc(Br)c2)C(C)(C)c2ccccc21,?,?,?,?,8.2µM
Cc1ccc(OCC(=O)NCCCNC(=O)c2ccccn2)cc1C,–,–,–,–,–
CCOC(=O)c1cc(S(=O)(=O)NCc2ccc(C)cc2)[nH]n1,–,·,·,·,–
NNc1nc2c(-c3cccc(C(F)(F)F)c3)nnn2c2ccccc12,?,2.9µM,3.7µM,?,?
C/C(=N/Nc1ccc(C(=O)O)cc1)c1ccc2c(c1)Nc1ccccc1S2,–,16µM,18µM,·,–
CC(C)N(C)c1ncnc2c1ncn2[C@H]1CN(Cc2cccs2)C[C@@H](CO)O1,–,·,·,·,–
COc1ccc(C(=O)c2ccc(OC)c(OC)c2OC)cc1,5.8µM,3.7µM,5.8µM,·,2.3µM
C(=N\Nc1nc2ccccc2s1)/c1ccc2c(c1)OCO2,–,–,–,?,–
CNc1nc(N)c([N+](=O)[O-])c(Nc2cccc(F)c2)n1,–,–,18µM,?,–
Fc1ccccc1NC(=S)N1CCN(c2ccccn2)CC1,–,?,–,–,20.6µM
CN(CC(=O)Nc1ccc(S(=O)(=O)N2CCCC2)cc1)Cc1ccc(Cl)cc1Cl,–,–,·,?,13µM
CCCCC(=NCCc1c(C)[nH]c2ccc(OC)cc12)C1=C(O)CC(c2ccccc2)CC1=O (centres undefined),3.7µM,2.6µM,7.3µM,10µM,5.8µM
CCOCCCn1c(SCC(=O)/C(C#N)=C(\C)N)nc2ccccc2c1=O,–,–,–,?,8.2µM
Cc1c(Cl)cccc1NC(=O)CNC(=O)C1CCN(C(=O)Nc2ccccc2)CC1,–,–,?,–,?
CC(C)n1c(=O)c2ccccc2n1Cc1cn(-c2ccccc2)nn1,?,·,·,·,–
CCN1C[C@@H]2[C@@H]3C(=O)N(Cc4ccccc4)C(=O)[C@@H]3[C@](Cc3ccccc3)(C1=O)N2C(=O)c1ccc(C(C)(C)C)cc1,?,–,–,·,–
Cc1cc2c3c(c1)C(C)CC(C)(C)N3C(=O)C2=O (centres undefined),–,–,–,–,–
CCOc1ccc(-c2[nH]ncc2-c2ccccc2)c(O)c1,–,–,–,–,–
Cc1nc(SC2CC(=O)N(c3cc(Cl)cc(Cl)c3)C2=O)nc2c1CCCC2 (centres undefined),–,–,–,–,–
O=C1N(c2ccccc2)C[C@@H]2C[C@@H](c3cccs3)N3CCC[C@@]123,–,5.8µM,–,?,–
O=C(Nc1ccc(C(=O)N2CCCC2)cc1)c1ccccc1F,?,–,–,?,–
CC(NC(=O)C(C)N1CCN(S(=O)(=O)c2ccccc2)CC1)c1ccccc1 (centres undefined),–,–,–,–,14.6µM
CCn1c(CNC(=O)c2ccc(OC)cc2)nnc1SCC(=O)Nc1cc(C)ccc1C,–,·,·,·,–
COc1ccc(/C=N\NC(=O)c2cc3c(ccc4ccccc43)o2)cc1O,?,12µM,?,?,–
CCC(C)N(C(=O)Cn1cnc2c1c(=O)n(C)c(=O)n2C)C1CCS(=O)(=O)C1 (centres undefined),–,–,–,–,?
SMILES,KB-3-1 cytotox,MCF10A rerep,SW480 rerep,ELG1 DNA repair,KB-V1 MDR tox
Cc1ccc(Sc2ncccc2COC(=O)Nc2c(C)cccc2C)cc1,26µM,?,?,–,–
CCCCCC(=O)N[C@@H](c1ccccc1)[C@@H](O)C(=O)O[C@H]1C[C@@]2(O)[C@@H](OC(=O)c3ccccc3)C3[C@](C)(C(=O)[C@H](OC(C)=O)C(=C1C)C2(C)C)[C@@H](O)C[C@H]1OC[C@@]31OC(C)=O (some centres undefined),0.21µM,?,0.18µM,–,?
Cc1ccc(C)c(Oc2cc(NC(=O)CCCn3nc(C)c([N+](=O)[O-])c3C)cc([N+](=O)[O-])c2)c1,?,?,?,?,10µM
COc1ccc(C)cc1S(=O)(=O)N1CCN(C/C=C/c2ccccc2)CC1,–,–,–,–,18µM
CC(=O)Nc1cccc(NC(=O)NC2CC(=O)N(c3ccc4c(c3)OCCO4)C2)c1 (centres undefined),?,·,·,·,–
CCOC(=O)C1=C(N)Oc2cc(O)ccc2C1c1cccc(Cl)c1 (centres undefined),?,5.8µM,?,–,?
CCOC(=O)c1ccc(NC(=O)c2nc[nH]c2C(=O)NCCCCCNC(=O)OC(C)(C)C)cc1,?,–,–,16µM,?
Cc1ccc2nc(NCCCO)nc(-c3ccccc3)c2c1,–,?,?,–,?
COc1cc2c(NC3CCN(C)CC3)nc(N3CCCN(C)CC3)nc2cc1OCCCCCN(C)C,?,·,·,·,–
CC(C)c1ccc(C(=O)NC(=S)NCc2cccnc2)cc1,?,?,–,–,2.9µM
CC1CCCN(CCOCCOc2ccc(Br)cc2Cl)C1 (centres undefined),?,?,?,–,–
Nc1c(S(=O)(=O)c2cccs2)c2nc3ccccc3nc2n1Cc1ccccc1,–,–[0.0737 µM],–,?,–
CS(=O)(=O)/C(C#N)=C/c1c(-c2ccccc2)nc2n1CCS2,–,–,–,–,–
COc1ccccc1C(=O)Nc1nnc(CCc2ccccc2)s1,12µM,?,6.5µM,–,?
COCC(C)NC(=O)CSc1ncnc2sc(-c3ccccc3)cc12 (centres undefined),–,?,–,–,?
COc1ccc(-n2ncc3c(SCC(=O)N4CCN(c5ccccc5OC)CC4)ncnc32)cc1,–,?,–,16µM,9.2µM
COc1ccc(OC)c(NC(=O)Nc2c(C)n(C)n(-c3ccccc3)c2=O)c1,–,·,·,·,–
CC(C)n1c(O)c(N=NC(=O)Cn2ccc(C(F)(F)F)n2)c2ccccc21,?,?,–,–,8.2µM
COc1cc(/C=N/NC(=S)NCc2ccccc2)ccc1OCC#N,–,–,–,?,?
CCOc1ccc(N(C)S(=O)(=O)c2ccc3c(c2)C(C)(C)C(=O)N3C)cc1,–,·,·,·,–
CCSc1nnc(NC(=O)c2csc3c2CCC(C)C3)s1 (centres undefined),–,–,–,–,–
CC(Sc1oc(-c2cccs2)nc1S(=O)(=O)c1ccccc1)c1ccccc1 (centres undefined),–,·,·,·,–
COc1ccc(NC(=O)CSc2nnc(Cc3cccn3C)n2CCc2ccccc2)c(OC)c1,–,?,–,–,3.3µM
CC1(C(=O)Nc2ccc3ccccc3c2)CCC(=O)N1C1CC1 (centres undefined),–,·,·,·,–
Cc1ccc(-c2cc(C(=O)N/N=C/c3c(C)nn(-c4ccccc4)c3C)n[nH]2)s1,–,?,1.3µM,?,–
CC(=O)c1ccc(Nc2cc(C)nc3nc(Cc4ccccc4)nn23)cc1,–,·,·,·,–
COc1cccc(COC(=O)c2ccc(-c3nnn(Cc4cccc(OC)c4)n3)cc2)c1,–,·,·,·,–
COc1ccc(CCNC(=O)c2ccc3nc(N4CCCCC4)sc3c2)cc1OC,–,–,–,?,18µM
CCN1C(=O)/C(=C2/Sc3ccccc3N2CC)S/C1=N\c1ncn[nH]1,–,?,–,?,23.1µM
CCOc1ccc(-c2nn(-c3ccccc3)cc2/C=C2\SC(N)=NC2=O)cc1C,?,10µM,–,–,–
